The list is not random: actives were taken first. Their share in the collection is about 4%.
D1 antag – antagonists of human D1 dopamine receptor | P21728 | HEK293 TREx D1 cells, calcium flux, dopamine EC80; stronger effect = lower value | activity change, negative = inhibition, % at 10 µM | 360,000 compounds, 3.2% hits | AID 504652; in the data active means activity change below about -30%
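Tetracycline-induced HEK293 T-REx cells with force-coupled D1 receptor were loaded with a no-wash calcium dye. Compound was added after a 10 s baseline and read kinetically for 180 s; EC80 dopamine was then added and calcium flux followed another 180 s.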
Glioma ERSR ind – ER stress response induction in glioma | U87-MG GRP78 promoter luciferase reporter, 16 h | Potency, µM, hits mostly activators | 420,000 compounds, 0.02% hits; active means well fitted activation curve with a large enough effect; further: series mostly up to about 76 µM; nearly all actives have a fitted effect of over 35% in size
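ERSR induction read as luciferase luminescence (Bright-Glo, 10 min at room temperature) in stably transfected human U87-MG glioma cells exposed to compounds for 16 h, using GRP78 as sensor.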
TRHR enhancer – allosteric enhancers of human TRH receptor; P34981; TRHR cells, fluo-8 calcium fluorescence, EC20 TRH enhancement; enhancement, % at 2 µM; 360,000 compounds, 0.66% hits; AID 493056; in the data active means enhancement above about 30%
Target sequence (P34981 whole entry, looked up): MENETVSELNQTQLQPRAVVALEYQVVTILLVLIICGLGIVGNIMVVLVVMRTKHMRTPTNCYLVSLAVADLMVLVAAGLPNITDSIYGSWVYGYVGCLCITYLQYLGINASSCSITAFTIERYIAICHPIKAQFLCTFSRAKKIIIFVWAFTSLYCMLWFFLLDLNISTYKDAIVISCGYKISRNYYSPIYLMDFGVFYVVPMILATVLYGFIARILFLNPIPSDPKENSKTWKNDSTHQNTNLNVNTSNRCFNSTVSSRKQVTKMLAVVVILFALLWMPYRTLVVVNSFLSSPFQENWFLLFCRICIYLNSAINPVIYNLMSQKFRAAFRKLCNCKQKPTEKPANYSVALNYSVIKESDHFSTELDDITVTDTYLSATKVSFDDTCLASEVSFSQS
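TRHR-expressing cells loaded with fluo-8 calcium dye were read kinetically (ex 480/em 530) during compound addition, then stimulated with an EC20 of TRH (10 nM final). Enhancement of the Gq-mediated intracellular calcium response was scored.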
D1 PAM – potentiators of human D1 dopamine receptor; P21728; HEK293 TREx D1 cells, calcium flux, dopamine EC20 potentiation; potentiation, % at 10 µM; 360,000 compounds, 0.036% hits; AID 504651; in the data active means potentiation above about 30%
TRHR ag – activates the human TRH receptor. activation, % at 2 µM. 360,000 compounds, 0.18% hits. TRHR cells, calcium flux fluo-8, FDSS agonist mode. P34981
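Steps: seed TRHR cells overnight; add fluo-8 no-wash Ca dye, RT 30 min–1.5 h; record 10 s baseline; pin-transfer compounds; monitor fluorescence 1 cycle/s for the agonist window. Calcium increases flag candidate agonists.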
D1 agonist – agonists of human D1 dopamine receptor; P21728; HEK293 T-REx D1 cells, calcium flux, agonist mode; activation, % at 2 µM; 360,000 compounds, 1% hits; AID 504660
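Agonism was scored from calcium flux recorded over 180 s (1 read/s) after pintool compound addition, following a 10-cycle baseline. Cells were inducible force-coupled HEK293 TREx D1, plated overnight at 30 C and loaded with no-wash calcium dye.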
Hits are given with their value. Unless noted, no stated cut-off is given here; in the data, active means activation above about 30%; inactive means the rest.

What do the screens show for `O=C(Nc1cccc(F)c1)C1CCCN(C(=O)c2ccc(Cl)cc2)C1` (stereo unspecified)?
D1 antag: inactive; Glioma ERSR ind: inactive; TRHR enhancer: inactive; D1 PAM: inactive; TRHR ag: inactive; D1 agonist: inactive

What do the screens show for `CCOc1ccccc1C(=O)Nc1ccc(NC(=O)c2ccccc2)cc1`?
D1 antag: inactive; Glioma ERSR ind: inactive; TRHR enhancer: 33.5; D1 PAM: inactive; TRHR ag: inactive; D1 agonist: inactive

How did COc1ccc(/C(N)=N/OC(=O)CCc2ccccc2)cc1 do in these assays?
D1 antag: inactive; Glioma ERSR ind: inactive; TRHR enhancer: inactive; D1 PAM: inactive; TRHR ag: inactive; D1 agonist: inactive

What do the screens show for `CCOc1cc(C(=S)N2CCOCC2)ccc1OC(=O)c1ccc(C)cc1`?
D1 antag: inactive; Glioma ERSR ind: inactive; TRHR enhancer: inactive; D1 PAM: inactive; TRHR ag: inactive; D1 agonist: inactive

How did CC(C(=O)O)c1cccc(C(=O)c2ccccc2)c1 (stereo unspecified) do in these assays?
D1 antag: inactive; Glioma ERSR ind: inactive; TRHR enhancer: inactive; D1 PAM: inactive; TRHR ag: inactive; D1 agonist: inactive

Results for COC(=O)CSc1n[nH]c(-c2cccnc2)n1 ?
D1 antag: -34; Glioma ERSR ind: inactive; TRHR enhancer: inactive; D1 PAM: inactive; TRHR ag: inactive; D1 agonist: inactive

What do the screens show for `CC(C)C[C@H]1CN=C(Nc2ccccc2)N1CCCC1CCCCC1`?
D1 antag: inactive; Glioma ERSR ind: inactive; TRHR enhancer: inactive; D1 PAM: inactive; TRHR ag: inactive; D1 agonist: inactive

What do the screens show for `CCC(C)NC(=O)COC(=O)Cc1sc(N)nc1-c1ccc(C)cc1` (stereo unspecified)?
D1 antag: -60; Glioma ERSR ind: inactive; TRHR enhancer: inactive; D1 PAM: inactive; TRHR ag: inactive; D1 agonist: inactive

Results for O=C(Cc1nnc(-c2nc3ccccc3[nH]2)o1)Nc1cc(C(F)(F)F)ccc1Cl ?
D1 antag: inactive; TRHR enhancer: inactive; D1 PAM: inactive; TRHR ag: inactive; D1 agonist: inactive

What do the screens show for `CCOC(=O)c1ccc(NC(=O)COc2ccc(S(=O)(=O)NC(C)CC)cc2)cc1` (stereo unspecified)?
D1 antag: -37.8; Glioma ERSR ind: inactive; TRHR enhancer: inactive; D1 PAM: inactive; TRHR ag: inactive; D1 agonist: inactive

Results for CCN(Cc1ccc(OC)c(F)c1)C(=O)/C=C/c1ccc(S(=O)(=O)N2CCOCC2)cc1 ?
D1 antag: -41; Glioma ERSR ind: inactive; TRHR enhancer: inactive; D1 PAM: inactive; TRHR ag: inactive; D1 agonist: inactive

Results for C/C(=N/OCC(=O)Nc1ccccc1)c1cccs1 ?
D1 antag: inactive; Glioma ERSR ind: inactive; TRHR enhancer: inactive; D1 PAM: inactive; TRHR ag: inactive; D1 agonist: 31.4

Results for COc1ccc2c(=O)c(OC)c(-c3ccccc3)oc2c1 ?
Glioma ERSR ind: inactive

How did CCCSC1=C(C#N)C(c2ccc(O)c(OC)c2)CC(=O)N1 (stereo unspecified) do in these assays?
D1 antag: -53; Glioma ERSR ind: inactive; TRHR enhancer: inactive; TRHR ag: inactive; D1 agonist: inactive

How did CN1CCN(C(=O)Nc2cccc(Cl)c2)c2cccnc21 do in these assays?
D1 antag: inactive; Glioma ERSR ind: inactive; TRHR enhancer: inactive; D1 PAM: inactive; TRHR ag: inactive; D1 agonist: 47

Results for COc1ccc(C2OCC3(CO2)SC(N)=NC3=O)cc1 (stereo unspecified) ?
D1 antag: inactive; Glioma ERSR ind: inactive; TRHR enhancer: inactive; D1 PAM: inactive; TRHR ag: inactive; D1 agonist: inactive

What do the screens show for `CN(Cc1ccsc1)C(=O)CCc1nnc(Cc2c[nH]c3ccccc23)o1`?
D1 antag: inactive; Glioma ERSR ind: inactive; TRHR enhancer: 36.0; D1 PAM: inactive; TRHR ag: inactive; D1 agonist: inactive

What do the screens show for `O=C(N=c1ccn(-c2nc3ccccc3nc2NS(=O)(=O)c2ccccc2)cc1)c1ccccc1Cl`?
D1 antag: inactive; Glioma ERSR ind: inactive; TRHR enhancer: 39; D1 PAM: inactive; TRHR ag: inactive; D1 agonist: 38

How did CC(C)c1ccc(S(=O)(=O)Nc2ccc(N3CCOCC3)cc2)cc1 do in these assays?
D1 antag: inactive; Glioma ERSR ind: inactive; TRHR enhancer: inactive; D1 PAM: inactive; TRHR ag: inactive; D1 agonist: inactive

How did COc1ccc(CCNCC(O)COc2c(C)cccc2C)cc1OC (stereo unspecified) do in these assays?
D1 antag: -38; Glioma ERSR ind: inactive; TRHR enhancer: inactive; D1 PAM: inactive; TRHR ag: inactive; D1 agonist: inactive

How did CC1(c2ccc(OC(F)F)cc2)NC(=O)N(CC(=O)Nc2ccc(S(N)(=O)=O)cc2)C1=O (stereo unspecified) do in these assays?
D1 antag: inactive; Glioma ERSR ind: inactive; TRHR enhancer: inactive; D1 PAM: inactive; TRHR ag: inactive; D1 agonist: inactive

What do the screens show for `Cc1cccc(NC(=O)CSc2nc(-c3ccco3)nc3cc(=O)[nH]n23)c1`?
D1 antag: inactive; Glioma ERSR ind: inactive; TRHR enhancer: inactive; D1 PAM: inactive; TRHR ag: inactive; D1 agonist: inactive

Results for COc1cc(/C=C/c2nc3cc(Cl)ccc3c(=O)n2-c2ccc(C)cc2C)cc(OC)c1OC ?
D1 antag: -44; Glioma ERSR ind: inactive; TRHR enhancer: inactive; D1 PAM: inactive; TRHR ag: inactive; D1 agonist: inactive

How did COc1ccc(OC)c(NC(=O)Nc2ccc3c(c2)CCC3)c1 do in these assays?
D1 antag: -49; Glioma ERSR ind: inactive; TRHR enhancer: inactive; D1 PAM: inactive; TRHR ag: inactive; D1 agonist: inactive

What do the screens show for `COc1cccc(N2CCN(S(=O)(=O)c3cccc4cccnc34)CC2)c1`?
D1 antag: inactive; Glioma ERSR ind: inactive; TRHR enhancer: inactive; D1 PAM: inactive; TRHR ag: inactive; D1 agonist: inactive

How did NC1=NC(=Nc2ccc(S(=O)(=O)N3CCOCC3)cc2)c2ccccc21 do in these assays?
D1 antag: -32.6; Glioma ERSR ind: inactive; TRHR enhancer: inactive; D1 PAM: inactive; TRHR ag: inactive; D1 agonist: inactive

Results for Cc1nn(-c2ccccc2)c(-n2cccc2)c1C(=O)NCCCN1CCN(c2ccccc2F)CC1 ?
D1 antag: -33.2; Glioma ERSR ind: inactive; TRHR enhancer: inactive; D1 PAM: inactive; TRHR ag: inactive; D1 agonist: inactive

How did Cc1cc(=O)oc2ccc(OCC(=O)N(Cc3ccc(F)cc3)Cc3ccco3)cc12 do in these assays?
D1 antag: -42; Glioma ERSR ind: inactive; TRHR enhancer: inactive; D1 PAM: inactive; TRHR ag: inactive; D1 agonist: inactive

What do the screens show for `Cc1cc(C)n2nc(CCCO)nc2n1`?
D1 antag: inactive; Glioma ERSR ind: inactive; TRHR enhancer: inactive; D1 PAM: inactive; TRHR ag: inactive; D1 agonist: inactive

Results for COc1ccc(CNC(=O)c2cc(-c3ccc(OC)c(OC)c3)on2)cc1 ?
D1 antag: inactive; Glioma ERSR ind: inactive; TRHR enhancer: inactive; D1 PAM: inactive; TRHR ag: inactive; D1 agonist: inactive

Assay outcomes (PubChem BioAssay)
